Laboratory results: PubChem BioAssay (NCATS)
Inconclusive results are not listed. Calls of active or inactive are those of the source. Unless noted, calls come from the whole dose curve; as a rule, active = well fitted curve in either direction with a large enough effect (not every such curve was filed as active); inconclusive = small, poorly fitted or top-dose-only effect, or another doubt; inactive = flat fitted curve, though single readings scatter.

What was measured:
[1] = molecular target: Lysosomal acid glucosylceramidase (Homo sapiens) (UniProt P04062); experiment: Glucocerebrosidase-p2 (AID 348; in the data active = potency below about 10 µM; note: potency is the fitted concentration of half-maximal effect); conditions: purified GBA, blue fluorogenic substrate, 40 min
Summary of the method: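 Compounds titrated from 0.6 nM upwards against 0.2 nM enzyme in pH 5.9 citric acid/KH2PO4, taurocholate, tween-20; blue fluorogenic substrate 80 uM, 40 min room temperature, stopped and read Ex 365/Em 440 for AC50.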

[2] = AP1 Signaling Pathway (AID 357); conditions: ME-180 AP-1-bla reporter, EGF-induced, beta-lactamase ratio, 5 h; at 7.69 µM (top of the series) unless noted;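 note: ME-180 reporter cells stimulated with EGF at its EC50 level; % is set by controls: 0 for no effect and ±100 for the full control effect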
Summary of the method: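 AP-1-bla ME-180 cells, Opti-MEM + 0.5% dialyzed FBS, plated overnight 37 °C. Cpd titration + EC50 EGF, 5 h 37 °C. CCF4 2.5 h RT; ex 405, em 460/530 ratio → %activity, AC50.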

[3] = molecular target: Cytochrome P450 1A2 (Homo sapiens) (UniProt P05177); experiment: p450-cyp1a2 (AID 410; calls by dose curve; note: potency is the fitted concentration of half-maximal effect); conditions: recombinant CYP1A2, luciferin-ME demethylation, luminescence; series mostly up to 57 µM
Summary of the method: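 Inhibition was calculated relative to 57 uM furafylline (full inhibition). The reaction used human CYP1A2 at 20nM with Luciferin-ME at its Km, 100uM, driven by an NADPH-regenerating system for 60 min at room temperature.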

[4] = NFAT Signaling Pathway (AID 444); conditions: Jurkat NFAT-bla M1, carbachol, beta-lactamase ratio, 5 h; at 7.69 µM (top of the series) unless noted;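 note: carbachol stimulus at about its EC50 of 1 µM final; % is set by controls: 0 for no effect and ±100 for the full control effect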
Summary of the method: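 Read-out: CCF4 FRET ratio (460 nm/530 nm) after 1 h RT dye loading, used for %activity and AC50 from titration series. Cells: Jurkat NFAT-β-lactamase/M1 line, treated with compound plus 1 uM carbachol for 5 h, 37 °C.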

[5] = Stat Signaling Pathway (AID 446); conditions: ME-180 SIE beta-lactamase reporter, IL-6 stimulated, 5 h; at 7.69 µM (top of the series) unless noted;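 note: ME-180 cervical cancer cells given 40 pM IL-6 alongside compound; SIE-controlled beta-lactamase reporter measured as 460/530 nm FRET emission ratio; % is set by controls: 0 for no effect and ±100 for the full control effect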
Summary of the method: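 ME-180 cells carrying a SIE-driven beta-lactamase reporter are stimulated with 40 pM IL-6 for 5 h at 37C in the presence of compound. The 460/530 nm FRET substrate ratio is read after 2.5 h at RT. Data are normalised to 300 pM IL-6 and to 125 nM JAK inhibitor controls.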

[6] = molecular target: Glucocorticoid receptor (Homo sapiens) (UniProt P04150); experiment: GR-GFP Redistribution (AID 450;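 active = compounds whose dose series gives a full or clear partial fitted curve of increased nuclear translocation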; note: potency is the fitted concentration of half-maximal effect); conditions: U2OS GR-GFP nuclear translocation, laser cytometry, 2 h
[7] = molecular target: Glucocorticoid receptor (Homo sapiens) (UniProt P04150); experiment: GR-EFC Redistribution (AID 451; calls by dose curve; note: potency is the fitted concentration of half-maximal effect); conditions: CHO-K1 GR-EFC translocation, beta-gal luminescence, 2 h
Summary of the method: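 Translocation of GR-ED fusion to nuclear EA restores b-gal, read by luminescence after 1 h room-temperature detection. Engineered CHO-K1 biosensor cells, 1,000/well, exposed 2 h at 37 C to titrations up to 46 uM final.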

[8] = molecular target: Mitogen-activated protein kinase 10 (Mus musculus) (UniProt Q61831); experiment: JNK3 AlphaScreen Assay (AID 530); conditions: JNK3 lysate, c-Jun phosphorylation; series mostly up to 57.1 µM;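 note: kinase came from lysate of stimulated human HepG2 cells; signal reports phosphorylation of biotinylated GST-cJun 1-79 at Ser73 with 10 µM ATP; % is set by controls: 0 for no effect and ±100 for the full control effect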
Summary of the method: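 Room-temperature AlphaScreen kinase assay; pre-activated HepG2 lysate as JNK3 source, biotin-GST-cJun(1-79) substrate, 10 uM ATP, compound 15 min preincubation.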

[9] = molecular target: 3',5'-cyclic-AMP phosphodiesterase 4B (Homo sapiens) (UniProt Q07343); experiment: qHTS Assay for Inhibitors of PDE-IV (AID 607; active = well fitted activation curve with a large enough effect in the main read-out, with a control signal flat, not every such curve was filed as active; note: % of control where 0% means no effect); conditions: HEK293 ACTOne CNG channel cells, membrane potential fluorescence; series mostly up to 22.9 µM
Summary of the method: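 HEK293 ACTOne cells with CNG channel (1000/well), endogenous PDE4; membrane potential dye, compounds up to 22.9 uM final. Fluorescence Ex 535/Em 590; RO 20-1724 (100 uM final) as reference.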

[10] = molecular target: Cytochrome P450 3A4 (Homo sapiens) (UniProt P08684); experiment: qHTS Assay for Activators of Cytochrome P450 3A4 (AID 885; active = well fitted curve in the direction sought with a large enough effect; an effect the other way counts as inactive or inconclusive; note: nearly all actives have a fitted effect of over 65% in size); conditions: recombinant CYP3A4, Luciferin-PPXE luminescence, 60 min; series mostly up to 57.1 µM
Summary of the method: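 Human CYP3A4 (20 nM) with Luciferin-PPXE at 25 uM (its KM) in 200 mM KPO4; 10 min compound preincubation, then NADPH regeneration and 60 min reaction at RT. Luciferin read by luminescence; normalized to 57 uM ketoconazole full inhibition.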

[11] = Primary qHTS for small molecule stabilizers of the endoplasmic reticulum resident proteome: Secreted ER Calcium Modulated Protein (SERCaMP) assay (AID 1508630; active = well fitted curve in the direction sought with a large enough effect; an effect the other way counts as inactive or inconclusive; note: % is set by controls: 0 for no effect and ±100 for the full control effect); conditions: SH-SY5Y GLuc-SERCaMP (Gaussia luciferase released on ER calcium loss) secretion, thapsigargin, luminescence; series mostly up to 38.4 µM
Summary of the method: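 GLuc-SERCaMP-expressing SH-SY5Y cells, pretreated 16 h with compound, are challenged with thapsigargin to empty ER calcium stores; after 4 h, coelenterazine is added directly to the medium and luminescence is imaged.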

[12] = qHTS Assay for Identification of Small Molecule Agonists for Hypoxia Response Element Signaling Pathway (AID 914; active = well fitted activation curve with a large enough effect in the signal ratio, with a control signal flat, not every such curve was filed as active; the % refers to the signal ratio; note: % of control where 0% means no effect); conditions: ME-180 (cervical carcinoma) HRE-bla reporter, beta-lactamase ratio, CoCl2, 17 h; activation: active compounds read high
Summary of the method: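 A beta-lactamase reporter under hypoxia response element control in ME-180 cells served as the system. Compound titrations plus EC50 CoCl2 ran 17 h at 37 degrees Celsius; AC50 values were fitted from %Activity.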

[13] = molecular target: Ubiquitin carboxyl-terminal hydrolase 1 (Homo sapiens) (UniProt O94782); experiment: Inhibitors of USP1/UAF1: Pilot qHTS (AID 504865; active = well fitted curve in the direction sought with a large enough effect; an effect the other way counts as inactive or inconclusive;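 note: rhodamine fluorescence freed from ubiquitin-rhodamine substrate followed over time; top concentration of the series differs between compounds; % is set by controls: 0 for no effect and ±100 for the full control effect; nearly all actives have a fitted effect of over 35% in size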); conditions: purified USP1/UAF1, Ub-rhodamine cleavage fluorescence; series mostly up to 54.9 µM
Summary of the method: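 Kinetic fluorescence assay: 1nM USP1/UAF1, 15 min compound preincubation, then 150nM Ub-Rho; 480/540 nm.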

Sequence of Lysosomal acid glucosylceramidase (Homo sapiens) (P04062 whole entry, looked up): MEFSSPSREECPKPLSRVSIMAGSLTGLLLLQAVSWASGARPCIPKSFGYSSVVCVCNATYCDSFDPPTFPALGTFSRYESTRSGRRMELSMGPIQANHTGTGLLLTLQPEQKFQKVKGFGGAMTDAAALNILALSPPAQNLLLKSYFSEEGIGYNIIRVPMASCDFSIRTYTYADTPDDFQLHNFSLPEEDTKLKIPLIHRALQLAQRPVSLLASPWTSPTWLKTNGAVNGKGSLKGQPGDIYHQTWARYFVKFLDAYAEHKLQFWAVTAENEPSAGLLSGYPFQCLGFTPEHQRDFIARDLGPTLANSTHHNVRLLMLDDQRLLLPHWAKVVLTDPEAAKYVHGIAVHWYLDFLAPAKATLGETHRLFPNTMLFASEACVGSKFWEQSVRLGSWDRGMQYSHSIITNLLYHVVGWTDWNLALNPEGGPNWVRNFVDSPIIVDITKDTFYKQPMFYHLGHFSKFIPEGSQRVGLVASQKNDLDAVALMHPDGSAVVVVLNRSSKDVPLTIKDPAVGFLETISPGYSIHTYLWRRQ
Sequence of Glucocorticoid receptor (Homo sapiens) (P04150 whole entry, looked up, the tested form may be a part): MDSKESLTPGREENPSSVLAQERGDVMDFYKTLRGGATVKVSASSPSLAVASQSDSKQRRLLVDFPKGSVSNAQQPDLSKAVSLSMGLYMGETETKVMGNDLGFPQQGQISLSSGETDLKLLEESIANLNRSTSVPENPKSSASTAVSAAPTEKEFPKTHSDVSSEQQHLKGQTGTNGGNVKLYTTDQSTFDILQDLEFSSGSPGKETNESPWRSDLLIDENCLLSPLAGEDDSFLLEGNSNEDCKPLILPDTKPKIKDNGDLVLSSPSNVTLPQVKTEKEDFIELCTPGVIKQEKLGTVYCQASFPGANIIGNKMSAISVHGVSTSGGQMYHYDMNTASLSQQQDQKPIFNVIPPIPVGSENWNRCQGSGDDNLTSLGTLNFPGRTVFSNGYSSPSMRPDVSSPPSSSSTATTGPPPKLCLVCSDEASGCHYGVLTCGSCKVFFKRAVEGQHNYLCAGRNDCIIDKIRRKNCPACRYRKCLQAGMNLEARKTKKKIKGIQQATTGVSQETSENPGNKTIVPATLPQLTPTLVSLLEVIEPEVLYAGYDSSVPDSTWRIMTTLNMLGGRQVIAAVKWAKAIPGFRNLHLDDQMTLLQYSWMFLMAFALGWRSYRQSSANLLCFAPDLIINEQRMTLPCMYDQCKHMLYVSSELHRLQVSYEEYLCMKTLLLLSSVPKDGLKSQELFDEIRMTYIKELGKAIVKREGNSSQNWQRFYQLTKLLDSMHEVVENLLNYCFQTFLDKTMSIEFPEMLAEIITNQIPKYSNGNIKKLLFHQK
Sequence of Cytochrome P450 1A2 (Homo sapiens) (P05177 whole entry, looked up): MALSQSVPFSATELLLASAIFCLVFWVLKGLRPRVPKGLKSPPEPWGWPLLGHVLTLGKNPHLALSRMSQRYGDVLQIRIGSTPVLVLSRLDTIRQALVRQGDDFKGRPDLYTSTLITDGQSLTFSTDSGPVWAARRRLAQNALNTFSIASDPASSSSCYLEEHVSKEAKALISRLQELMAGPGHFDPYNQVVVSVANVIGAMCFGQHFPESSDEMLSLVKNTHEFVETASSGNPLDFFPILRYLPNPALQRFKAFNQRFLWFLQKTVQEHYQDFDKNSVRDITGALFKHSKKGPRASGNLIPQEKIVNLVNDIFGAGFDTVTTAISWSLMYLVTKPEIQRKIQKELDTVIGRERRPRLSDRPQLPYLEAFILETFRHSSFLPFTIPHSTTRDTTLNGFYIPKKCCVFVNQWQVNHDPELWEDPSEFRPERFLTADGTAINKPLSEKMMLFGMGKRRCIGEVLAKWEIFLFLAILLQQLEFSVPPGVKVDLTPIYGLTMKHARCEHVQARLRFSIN
Sequence of 3',5'-cyclic-AMP phosphodiesterase 4B (Homo sapiens) (Q07343 whole entry, looked up): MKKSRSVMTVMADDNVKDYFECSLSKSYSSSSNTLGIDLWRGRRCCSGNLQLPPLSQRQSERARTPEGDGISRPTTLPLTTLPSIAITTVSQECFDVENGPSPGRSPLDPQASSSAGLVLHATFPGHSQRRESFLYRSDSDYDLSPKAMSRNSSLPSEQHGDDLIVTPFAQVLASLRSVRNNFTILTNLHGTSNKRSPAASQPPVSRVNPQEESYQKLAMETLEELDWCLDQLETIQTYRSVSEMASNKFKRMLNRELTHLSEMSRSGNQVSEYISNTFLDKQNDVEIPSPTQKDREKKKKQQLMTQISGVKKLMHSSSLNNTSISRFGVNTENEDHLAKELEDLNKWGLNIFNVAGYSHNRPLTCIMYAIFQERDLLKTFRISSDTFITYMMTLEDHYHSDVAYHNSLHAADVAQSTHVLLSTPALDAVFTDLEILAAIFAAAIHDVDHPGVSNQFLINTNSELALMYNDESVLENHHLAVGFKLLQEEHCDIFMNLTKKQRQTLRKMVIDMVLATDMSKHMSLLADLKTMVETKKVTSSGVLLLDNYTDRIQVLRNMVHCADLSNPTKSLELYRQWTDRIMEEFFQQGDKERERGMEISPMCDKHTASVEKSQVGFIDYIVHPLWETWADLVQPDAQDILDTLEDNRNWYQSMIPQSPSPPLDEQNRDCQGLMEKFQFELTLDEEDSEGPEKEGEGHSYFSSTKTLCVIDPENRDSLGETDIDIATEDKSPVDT
Sequence of Cytochrome P450 3A4 (Homo sapiens) (P08684 whole entry, looked up): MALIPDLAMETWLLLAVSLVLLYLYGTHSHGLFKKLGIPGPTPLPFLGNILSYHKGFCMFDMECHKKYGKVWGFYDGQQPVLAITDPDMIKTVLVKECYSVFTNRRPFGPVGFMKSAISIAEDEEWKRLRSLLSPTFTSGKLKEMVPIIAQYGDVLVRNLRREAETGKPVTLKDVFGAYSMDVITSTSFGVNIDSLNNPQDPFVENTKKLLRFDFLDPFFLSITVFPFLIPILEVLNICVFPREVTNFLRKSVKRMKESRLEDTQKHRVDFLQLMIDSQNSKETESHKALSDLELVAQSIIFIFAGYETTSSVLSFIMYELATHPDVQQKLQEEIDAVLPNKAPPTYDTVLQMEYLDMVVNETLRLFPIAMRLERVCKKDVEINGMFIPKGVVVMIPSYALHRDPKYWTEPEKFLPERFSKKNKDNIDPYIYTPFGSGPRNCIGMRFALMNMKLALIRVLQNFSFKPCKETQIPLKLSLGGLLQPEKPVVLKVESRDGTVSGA
Sequence of Ubiquitin carboxyl-terminal hydrolase 1 (Homo sapiens) (O94782 whole entry, looked up): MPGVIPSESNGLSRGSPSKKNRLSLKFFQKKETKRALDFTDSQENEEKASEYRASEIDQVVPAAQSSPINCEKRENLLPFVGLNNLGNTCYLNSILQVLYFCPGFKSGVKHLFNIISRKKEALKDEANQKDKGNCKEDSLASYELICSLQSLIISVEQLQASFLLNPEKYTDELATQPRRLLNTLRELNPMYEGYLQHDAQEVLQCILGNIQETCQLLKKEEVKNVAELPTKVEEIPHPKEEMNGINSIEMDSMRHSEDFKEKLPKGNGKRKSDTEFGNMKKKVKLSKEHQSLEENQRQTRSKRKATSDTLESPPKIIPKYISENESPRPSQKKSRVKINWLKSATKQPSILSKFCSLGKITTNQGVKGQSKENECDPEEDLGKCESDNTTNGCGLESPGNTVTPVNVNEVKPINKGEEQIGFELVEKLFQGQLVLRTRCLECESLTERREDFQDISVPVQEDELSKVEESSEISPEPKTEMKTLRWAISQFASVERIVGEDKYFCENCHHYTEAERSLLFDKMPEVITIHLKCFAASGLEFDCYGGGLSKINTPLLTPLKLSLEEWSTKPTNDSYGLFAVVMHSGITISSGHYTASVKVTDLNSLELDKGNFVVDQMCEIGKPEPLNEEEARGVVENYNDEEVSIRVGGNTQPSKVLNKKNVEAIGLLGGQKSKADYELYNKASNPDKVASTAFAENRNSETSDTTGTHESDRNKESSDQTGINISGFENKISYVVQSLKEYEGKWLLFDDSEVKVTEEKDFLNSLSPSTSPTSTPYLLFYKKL

COc1ccc(-n2c(=O)c(C)nc3cnc(N(C)C)nc32)cc1
inactive: Potency [1] > 11.4 µM | activity change, negative = inhibition [2] -8.91% | activity change, negative = inhibition [4] 5.39% | activity, negative = inhibition [5] -5.54% | Potency [6] > 9.22 µM | Potency [7] > 46 µM | Potency [8] | Potency [9] | Potency [10] | outcome [11]
active: Potency [3] 6.31 µM

CN(C)c1ncc2nc(-c3ccc(F)cc3)c(=O)n(CCC#N)c2n1
inactive: Potency [1] > 11.4 µM | activity change, negative = inhibition [2] 4.59% | activity change, negative = inhibition [4] 8.55% | activity, negative = inhibition [5] 23.5% | Potency [6] > 9.22 µM | Potency [7] > 46 µM | Potency [8] | Potency [9] | outcome [11]
active: Potency [3] 1.26 µM

O=c1c(-c2ccccc2)nc2cncnc2n1C1CC1
active: Potency [3] 2 µM
inactive: Potency [1] > 11.4 µM | activity change, negative = inhibition [2] -14.9% | activity change, negative = inhibition [4] 6.76% | activity, negative = inhibition [5] 8.37% | Potency [6] > 9.22 µM | Potency [7] > 46 µM | Potency [8] | outcome [11]

COCCn1c(=O)c(-c2ccc(F)cc2)nc2cncnc21
inactive: Potency [1] > 11.4 µM | activity change, negative = inhibition [2] -7.99% | activity change, negative = inhibition [4] 1.81% | activity, negative = inhibition [5] 2.35% | Potency [6] > 9.22 µM | Potency [7] > 46 µM | Potency [8] | Potency [9] | Potency [10] | activation [12] 3.14% | outcome [11]
active: Potency [3] 0.501 µM

COc1ccc(Oc2ncc3nc(C)c(=O)n(CCC#N)c3n2)cc1
inactive: Potency [1] > 11.4 µM | activity change, negative = inhibition [2] -15.5% | activity change, negative = inhibition [4] 8.56% | activity, negative = inhibition [5] -12.9% | Potency [6] > 9.22 µM | Potency [7] > 46 µM | Potency [8] | Potency [9] | outcome [11]
active: Potency [3] 25.1 µM

CN(C)C(=O)c1ccc(-c2nc(N(C)Cc3ccco3)c3ccccc3n2)cc1
inactive: Potency [1] > 11.4 µM | activity change, negative = inhibition [2] -14.5% | activity change, negative = inhibition [4] 18.1% | activity, negative = inhibition [5] 3.3% | Potency [6] > 46 µM | Potency [7] > 46 µM | Potency [8] | Potency [13] | outcome [11]
active: Potency [3] 7.94 µM

Cn1c(=O)c(-c2cccc(Cl)c2)nc2cncnc21
active: Potency [3] 0.501 µM
inactive: Potency [1] > 11.4 µM | activity change, negative = inhibition [2] -7.56% | activity change, negative = inhibition [4] -2.65% | activity, negative = inhibition [5] -10.2% | Potency [6] > 9.22 µM | Potency [7] > 46 µM | Potency [8] | Potency [9] | outcome [11]
